The test system of the first experiment is Plasmodium falciparum. In words: GSK_TCMDC: Inhibition of Plasmodium falciparum 3D7 in whole red blood cells, using parasite LDH activity as an index of growth. Test compounds present at 2uM. Format: functional.
The compound `CN(C)c1cc(NC(=O)Nc2ccc(SC(F)(F)F)cc2)c2ccccc2n1` registered an Inhibition of 100%. Still for that read-out and setting: the value for `Cc1cccc2nc(-c3ccc(-c4cccc(CNCC5CCCO5)c4)cc3)[nH]c12.O=C(O)C(F)(F)F` (stereo not drawn) was 100%; that for `N#CCCn1nc(-c2ccc(Cl)cc2)c2c(c1=O)CCCC2` was 94%.

`CCN(CC)C(=O)c1cccc(C=Cc2ccc(-c3c(C)[nH]c(C)c(Cl)c3=O)cc2)c1` returned an Inhibition of 96%. The same measure, in the same setting: the value for `Cc1onc(-c2ccccc2Cl)c1C(=O)Nc1cc(Cl)c(Cl)cc1Cl` was 90%; that for `Cn1nccc1C(=O)NCCNCc1ccc(-c2cccc(-c3nc4ccccc4[nH]3)c2)cc1.O=C(O)C(F)(F)F` was 100%; that for `COc1cc(CN/C(=N/c2ccc(-c3ccccc3)cc2)Nc2ccc(C#N)cc2O)cc(OC)c1` was 95%. The same measure, in the same setting: to `CC(C)(C)c1ccc(-c2csc(NC(=O)CC(c3ccccc3)c3ccccc3)n2)cc1` belongs 86%; to `CC1(C)C(=O)Nc2ccccc2N1C(=O)CN1CCN(c2ccccc2O)CC1`, 92%; to `Cc1cccc2nc(-c3ccc(-c4ccc(CN5CCN(C6CCN(C)CC6)CC5)cc4)s3)[nH]c12.O=C(O)C(F)(F)F`, 100%. Still for that read-out and setting: to `Cn1cnc(CCNC(=O)c2ccc(-c3cccc(-c4nc5ccccc5[nH]4)c3)cc2)c1` belongs 93%; to `COc1ccc(Cl)cc1N1CCN(CCCNC(=O)c2ccc(-c3nc4cc(Cl)c(F)cc4[nH]3)cc2)CC1`, 100%; to `CN(C)c1cc(NC(=O)Nc2ccccc2)c2ccccc2n1`, 100%.

Another experiment deals with Plasmodium falciparum. In words: GSK_TCMDC: Inhibition of Plasmodium falciparum Dd2 in whole red blood cells, using parasite LDH activity as an index of growth. Test compounds present at 2uM. It is filed as functional.
The compound `COc1ccc(C2CC(c3ccccc3)=NN2C(=O)c2ccc(Br)o2)cc1` (stereo not drawn) showed an Inhibition of 45%.

As for `CC1(C)N=C(N)N=C(NOCc2ccc(Cl)c(Cl)c2)N1`, the Inhibition came to 27%. Same read-out and setting: the value for `Fc1cccc(COc2ccc(Nc3ncnc4sc(C#CCNC5CCCC5)cc34)cc2Cl)c1` was 78%. Same read-out and setting: the value for `O=C(Nc1ccc(Br)cc1)N1CCC(n2c(-c3ccccc3)nc3cccnc32)CC1` was 86%; that for `COc1ccc(-c2ccc(NC(=O)c3cccc(C#N)c3)cc2)cc1CN1CCN(C)CC1.O=C(O)C(F)(F)F` was 59%; that for `CC1(C)NC(N)=NC(=N)N1OCc1cc(Cl)c(Cl)cc1CON1C(=N)N=C(N)NC1(C)C` was 100%. Still for that read-out and setting: to `CCCCN(CCCC)C(=O)CC(O)c1cc2c(Cl)cc(Cl)cc2c2cc(C(F)(F)F)ccc12` (stereo not drawn) belongs 68%; to `COc1ccc(NC(=O)/C=C/c2ccccc2Cl)cc1OCCN1CCC(NCc2ccccc2)CC1`, 100%. `O=C(/C=C/c1ccc(Cl)c(Cl)c1)NCCCCCN1CCC(CCNC(=O)c2snnc2-c2ccccc2)CC1` showed an Inhibition of 1%. On the same count and under the same terms, the value for `COCCOc1nc(N)nc2ncc(Cc3cc(OC)ccc3OC)c(C)c12` was 0%. For `CCNc1cc(C)nc(Nc2ccc(NC(=O)c3ccccc3Br)cc2)n1`, the Inhibition came to 56%. Still for that read-out and setting: to `CC1CCCCN1CCCNC(=O)c1cccc(-c2cc3cc(Cl)c(Cl)cc3[nH]2)c1.O=C(O)C(F)(F)F` (stereo not drawn) belongs 7%; to `Nc1ccc(-c2ccc3ccnc(N)c3c2)cn1.O=C(O)C(F)(F)F`, 100%; to `CC(C)c1ccc(CN2CCCCC(NC(=O)c3cc(-c4cccc(F)c4)cs3)C2)cc1.O=C(O)C(F)(F)F` (stereo not drawn), 13%.

As to `O=C(/C=C/c1ccc(C(F)(F)F)cc1)NCCCCCN1CCCN(C(=O)Nc2cccc(Cl)c2)CC1`, the Inhibition is 3%. Still for that read-out and setting: the value for `COc1ccc(CC2(c3ccc(F)cc3)N=C(N)N(CCCc3ccc4c(c3)OCO4)C2=O)cc1.O=C(O)C(F)(F)F` (stereo not drawn) was 97%; that for `CN1CCN(c2cc3c(cc2Cl)CCN3C(=O)Nc2ccc(NC(=O)c3ccc(C(F)(F)F)cc3)cc2)CC1.Cl` was 99%.

In turn, `Cc1[nH]c(C)c(-c2cccc(-c3ccc(OC(F)(F)F)cc3)c2)c(=O)c1Br` had an Inhibition of 96%.

Regarding `C=CCn1c(SCc2c(C)noc2C)nc2scc(-c3cccs3)c2c1=O`, the Inhibition is listed as 34%. Still for that read-out and setting: the value for `COc1cccc(-c2cnc(N)c(-c3nc4ccc(C(F)(F)F)cc4[nH]3)c2)c1.Cl` was 30%.

Compound `COCCCn1c(=N)c(C(=O)NCCc2ccc(OC)cc2)cc2c(=O)n3cccc(C)c3nc21` registered an Inhibition of 33%. Take `O=C(c1ccccc1)N1CCC(CN2CCOC(c3ccccc3)(c3ccccc3)C2)CC1`: the Inhibition was determined as 95%. Same read-out and setting: to `Cc1ccccc1C1CCN(C2CCC(NC(=O)/C=C/c3ccc(F)cc3)CC2)CC1` (stereo not drawn) belongs 30%; to `CC(C)n1ncc2c(C(=O)N3CCCC4CCCCC43)cc(C3CC3)nc21` (stereo not drawn), 92%; to `Cc1ccccc1C1CCN(C2CCC(NC(=O)C3=Cc4cc(Cl)ccc4OC3)CC2)CC1` (stereo not drawn), 99%. On the same count and under the same terms, to `CC(=O)Nc1ccc(OCCN(Cc2ccccc2C(F)(F)F)c2ccc(C#N)c(C(F)(F)F)c2)c(Cl)c1` belongs 78%; to `CCn1c(-c2nonc2N)nc2c(-c3cccc(Cl)c3)ncc(OCCCNCc3cnc(C)nc3N)c21.O=C(O)C(F)(F)F`, 48%. The same measure, in the same setting: to `CN(C)c1cc(NC(=O)Nc2ccc(SC(F)(F)F)cc2)c2ccccc2n1` belongs 100%; to `Cc1cccc2nc(-c3ccc(-c4cccc(CNCC5CCCO5)c4)cc3)[nH]c12.O=C(O)C(F)(F)F` (stereo not drawn), 50%. `N#CCCn1nc(-c2ccc(Cl)cc2)c2c(c1=O)CCCC2` had an Inhibition of 32%. The same measure, in the same setting: to `CCN(CC)C(=O)c1cccc(C=Cc2ccc(-c3c(C)[nH]c(C)c(Cl)c3=O)cc2)c1` belongs 96%. Same read-out and setting: the value for `Cc1onc(-c2ccccc2Cl)c1C(=O)Nc1cc(Cl)c(Cl)cc1Cl` was 57%; that for `Cn1nccc1C(=O)NCCNCc1ccc(-c2cccc(-c3nc4ccccc4[nH]3)c2)cc1.O=C(O)C(F)(F)F` was 87%; that for `COc1cc(CN/C(=N/c2ccc(-c3ccccc3)cc2)Nc2ccc(C#N)cc2O)cc(OC)c1` was 64%. The compound `CC(C)(C)c1ccc(-c2csc(NC(=O)CC(c3ccccc3)c3ccccc3)n2)cc1` gave an Inhibition of 64%. On the same count and under the same terms, to `CC1(C)C(=O)Nc2ccccc2N1C(=O)CN1CCN(c2ccccc2O)CC1` belongs 72%; to `Cc1cccc2nc(-c3ccc(-c4ccc(CN5CCN(C6CCN(C)CC6)CC5)cc4)s3)[nH]c12.O=C(O)C(F)(F)F`, 100%. Same read-out and setting: to `Cn1cnc(CCNC(=O)c2ccc(-c3cccc(-c4nc5ccccc5[nH]4)c3)cc2)c1` belongs 14%; to `COc1ccc(Cl)cc1N1CCN(CCCNC(=O)c2ccc(-c3nc4cc(Cl)c(F)cc4[nH]3)cc2)CC1`, 98%.

Compound `CN(C)c1cc(NC(=O)Nc2ccccc2)c2ccccc2n1` displayed an Inhibition of 98%.

By Inhibition is commonly meant the drop in the measured response relative to a control, in per cent.
